# Compound activity deposited in PubChem BioAssay by National Center for Advancing Translational Sciences (NCATS).
# This is a sample that favours compounds with a hit; in the whole collection about 10% have one here.
# GLS inh – glutaminase GLS (human) inhibition | O94925 | GLS enzymatic activity, qHTS titration | Potency, µM (titrated, usually from 45.5 µM), for the others: at the top dose activity change, negative = inhibition, hits mostly inhibitors | 410,000 compounds, 0.21% hits; note: % is set by controls: 0 for no effect and ±100 for the full control effect
#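 Two-point fluorescence kinetic (t0, 30 min RT) for hKGA; glutamate detected via glutamate oxidase–HRP–Amplex Red. Substrate: 1 mM L-glutamine solution; buffer 45 mM KH2PO4, pH 8.2.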
# G9a block – G9a (human) methyltransferase inhibition. G9a H3K9 monomethylation, AlphaScreen, 2 h. AID 504332. Q96KQ7. 350,000 compounds, 8.8% hits. Potency, µM (top dose mostly 102 µM), inactives show top-dose activity, negative = inhibition, hits mostly inhibitors; note: % is set by controls: 0 for no effect and ±100 for the full control effect; nearly all actives have a fitted effect of over 75% in size
# Target sequence (Q96KQ7 913-1193 limits assumed): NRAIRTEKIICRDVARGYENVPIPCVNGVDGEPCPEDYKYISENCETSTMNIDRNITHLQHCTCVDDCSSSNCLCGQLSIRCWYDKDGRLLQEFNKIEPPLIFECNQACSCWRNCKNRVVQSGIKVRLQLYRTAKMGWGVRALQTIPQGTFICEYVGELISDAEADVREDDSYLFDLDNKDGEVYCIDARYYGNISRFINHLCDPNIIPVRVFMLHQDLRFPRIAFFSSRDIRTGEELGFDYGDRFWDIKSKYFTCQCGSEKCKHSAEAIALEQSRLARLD
#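 G9a (20 nM) was preincubated 15 min with compound, then reacted 2 h at room temperature with 500 nM biotin-H3K9 peptide and 20 µM SAM. Monomethyl-H3K9 detected by AlphaScreen using anti-H3K9me1 antibody.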
# BAZ2B inh – inhibitors of human BAZ2B bromodomain; AlphaScreen BAZ2B-H3K14Ac peptide displacement; 360,000 compounds, 4.4% hits; AID 504333; Potency, µM (doses to about 114 µM), without a hit: top-dose activity change, negative = inhibition, usual class: inhibitors; Q9UIF8; note: % is set by controls: 0 for no effect and ±100 for the full control effect; nearly all actives have a fitted effect of over 60% in size
#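 Complex of BAZ2B and biotin-H3K14Ac (50 nM apiece) forms over 30 min at RT, then faces library compounds up to 110 uM for another 30 min; AlphaScreen beads added, 20 min dark incubation, luminescence read.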
# JMJD2A Tudor – blocks the human JMJD2A Tudor domain; AlphaScreen JMJD2A-Tudor / H3K4me3 peptide binding; Potency, µM (highest dose often 114 µM), for the others: top-dose activity change, negative = inhibition, actives largely listed as inhibitors; 390,000 compounds, 4.4% hits; note: % is set by controls: 0 for no effect and ±100 for the full control effect; nearly all actives have a fitted effect of over 50% in size
# HP1b chromo inh – blocks HP1-beta chromodomain binding to methylated histone tails; P83916; AlphaScreen HP1-beta / biotin-H3K9me3 peptide binding; Potency, µM (top dose mostly 114 µM), inactives show at the highest dose activity change, negative = inhibition, most hits filed as inhibitors; 390,000 compounds, 0.56% hits; note: nearly all actives have a fitted effect of over 70% in size
# Target sequence (P83916 whole entry, looked up): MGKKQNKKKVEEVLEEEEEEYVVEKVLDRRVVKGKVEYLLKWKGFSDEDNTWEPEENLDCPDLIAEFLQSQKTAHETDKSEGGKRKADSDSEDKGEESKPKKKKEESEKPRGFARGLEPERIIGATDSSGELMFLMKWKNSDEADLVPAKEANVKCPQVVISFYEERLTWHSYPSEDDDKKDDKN
#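 Compound inhibition of the preformed complex between 50 nM HP1-beta and 50 nM biotinylated H3K9me3 peptide was read by AlphaScreen. Buffer was PBS pH 7.4 with 0.01% Tween-20. Incubations ran 30 min at room temperature, with 10 ug/mL donor/acceptor beads.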
# Active calls of the source: *; ? = inconclusive; · = no result given; ! = a repeat was not active; [ ] = another dose, or the depositor's remark. Calls come from the whole dose curve; as a rule, active = well fitted curve in the direction sought with a large enough effect; inconclusive = small, poorly fitted or top-dose-only effect, or another doubt; inactive = no such curve, though single readings can be large; an effect the other way counts as inactive or inconclusive. Potency is the fitted concentration of half-maximal effect.
SMILES,GLS inh,G9a block,BAZ2B inh,JMJD2A Tudor,HP1b chromo inh
CCOc1ccc(NS(=O)(=O)c2ccc(C(=O)NCCCN3CCOCC3)cc2)cc1,14.6%,16.4%,-16.5%,-5.6%,29.4%
C#CCOCCOCCOCCNc1nc(N2CCN(C(=O)[C@H](CCCN=C(N)N)n3cc(C(N)[C@@H](C)CC)nn3)CC2)nc(N2CCN(C(=O)[C@H](CC(N)=O)n3cc([C@@H](N)CC(N)=O)nn3)CC2)n1 (stereo partly specified),7.8%,·,·,22.4µM*,5.6%
CC1CCCN(C(=O)c2ccc(-c3ccccc3Cl)o2)C1 (stereo unspecified),0.9%,44.7µM*,?,45.7%,-4.9%
O=[S+]([O-])([O-])c1ccc2c(c1)cc([S+](=O)([O-])[O-])c1nn(-c3ccc(/C=C/c4ccc(-n5nc6c([S+](=O)([O-])[O-])cc7cc([S+](=O)([O-])[O-])ccc7c6n5)cc4[S+](=O)([O-])[O-])c([S+](=O)([O-])[O-])c3)nc12,·,·,·,56.2µM*,-22.5%
Cc1[nH][nH]c(=O)c1N=Nc1ccc(S(N)(=O)=O)cc1,15.3%,·,·,-6.4%,20.1%
Nc1cc(S(=O)(=O)N2CCOCC2)ccc1Oc1ccc(F)cc1,-0.7%,8.5%,·,-24.6%,32.7%
CCOC(=O)c1c(NC(=O)C(C)Sc2cn(CCNC(=O)c3ccc(OC)c(OC)c3)c3ccccc23)sc2c1CCC2 (stereo unspecified),-1.8%,?,-18.9%,?,24.4%
Cc1noc(C)c1S(=O)(=O)N1CCN(C(c2ccccc2)c2ccc(Cl)cc2)CC1 (stereo unspecified),-8.3%,9.1%,5.7%,-15.0%,44.9%
COc1ccccc1C=NN=Cc1ccccc1OC,2.2%,·,·,?,-32.9%
Cc1c(C)n2c3c(cccc13)CC2,1.1%,68.9%,15.4%,4.7%,28.6%
Cc1c(C)n(CC(O)CN2CCN(C)CC2)c2ccccc12 (stereo unspecified),-6.2%,?,-35.0%,-30.9%,3.7%[57 µM]
Nc1nc(SCC(=O)Nc2cccc([N+](=O)[O-])c2)n[nH]1,9.4%,·,·,-20.7%,-16.2%
COC(=O)c1sccc1NC(=S)N1CCCCC1C (stereo unspecified),0.3%,?,2.4%,14.2%[57.1 µM],54.5%
CCCCNC(=S)NNc1c(Cl)cc(Cl)cc1Cl,-4.2%,25.1µM*,·,39.8µM*,-32.8%
COc1cccc(OCCCCN2CCCCC2)c1,3.0%,?,?,8.91µM*,-2.7%
CC(C)(C)C(=O)Nc1ccccc1C(=O)NCCCn1ccnc1,0.5%,-3.2%,17.8µM*,50.1µM*,23.6%
CN(C)Cc1ccccc1-c1nccc(N(C)Cc2ccco2)n1,·,-1.3%[0.501 µM],·,·,·
O=C(CN1C(=O)S/C(=C\c2ccc(O)c([N+](=O)[O-])c2)C1=O)Nc1ccc(N2CCOCC2)cc1,?,-3.5%[0.501 µM],44.7µM*,56.2µM*,?
CCCCCOC(=O)CCN1C(=O)/C(=C2\SC(=S)N(CCC(=O)OCCCCC)C2=O)SC1=S,-5.5%,·,?,-10.8%,-35.9%
O=C(CSc1nnc(-c2ccncc2)n1CC1CCCO1)NCc1ccccc1 (stereo unspecified),0.6%,-45.5%[12.7 µM],3.3%,5.5%[57.1 µM],12.6%
CCOc1ccccc1/C=N/Nc1ccccc1[N+](=O)[O-],7.8%,?,?,?,-29.6%
N#Cc1ccccc1OCCOCCNC1CCCC1,0.2%,10µM*,?,?,-28.1%
Cc1cc(C)cc(C(=O)N2CC(=O)Nc3ccccc32)c1,-0.2%,-1.0%[59 µM],?,-8.2%,26.5%
CCn1c(-c2cccc(S(=O)(=O)N3CCCC3)c2)n[nH]c1=S,0.1%,8.91µM*,-24.1%,6.31µM*,18.2%
CC1=C(C(=O)OCc2ccccc2)C(c2ccc3ccccc3c2)NC(=O)N1CCCC(=O)O (stereo unspecified),-2.3%,·,?,-28.4%,29.0%
SMILES,GLS inh,G9a block,BAZ2B inh,JMJD2A Tudor,HP1b chromo inh
O=C(NCN1CCN(c2ccccc2F)CC1)c1ccccc1,·,11.4%,6.5%,1.1%,15.9%
COc1ccc(C2CC(=O)c3cc(-c4nc(-c5cccc([N+](=O)[O-])c5)cs4)c(=O)n(-c4ccc(OC)cc4)c3C2)cc1 (stereo unspecified),1.6%,-14.0%[59 µM],-2.7%,-13.0%,19.2%
O=C(c1ccc(Cl)c(Cl)c1)N1CCC(=O)N(C(COCc2cccc(C(F)(F)F)c2)Cc2ccccc2)CC1 (stereo unspecified),4.7%,50.1µM*,-26.9%,-14.3%,27.9%
COc1ccc(-c2cc(C(=O)Nc3ccc(S(=O)(=O)Nc4onc(C)c4C)cc3)c3ccccc3n2)cc1,13.7%,50.1µM*,?,?,-12.3%[57 µM]
CC(C)c1ccc(Nc2nnc(SC3CCOC3=O)s2)cc1 (stereo unspecified),-9.8%,3.1%[59 µM],2.9%,3.1%,40.0%
Nc1cc(S(=O)(=O)Nc2ccccc2Cl)ccc1N1CCCC1,24.3%,?,?,?,-17.1%
C/C(=N\Nc1nc2ccccc2[nH]1)c1ccccn1,·,6.2%,20µM*,·,·
Cc1cc(C)c2c(CC(=O)N3CCCC3)coc2c1,-3.0%,-15.2%,4.8%,-17.3%,31.9%
O=C(O)c1cc(-c2ccccc2)nn1CC1CC(c2cccnc2)=NO1 (stereo unspecified),-7.6%,·,·,4.9%,48.9%
CN1CCN(C(=O)CCC(=O)O)CC1,-4.9%,·,-19.7%,5.9%[11.4 µM],67.8%
CCOc1cc(/C=N/Nc2ccccc2Cl)ccc1OCC(=O)O,?,10µM*,?,-25.7%,?
Clc1nc2ccccc2cc1/C=N/Nc1nc2ccccc2[nH]1,3.6%,-0.7%[59 µM],-37.6%,-26.6%,34.6%
CC(=O)Nc1ccc(NC(=O)COC(=O)c2c3c(nc4ccccc24)CCN(Cc2ccccc2)C3)cc1,-2.4%,50.1µM*,-31.8%,-30.9%[57.1 µM],-24.9%
Oc1ccc(Br)cc1CNn1cnnc1,35.8%,-0.1%,-13.0%,-21.7%,-31.0%
Cc1ccc(C(=O)COC(=O)CN2C(=O)C3C4CCC(C4)C3C2=O)cc1[N+](=O)[O-] (stereo unspecified),0.8%,44.7µM*,1.8%,-24.1%,1.0%
Cc1cnc(NC(=O)COc2cccc3c2OC(C)(C)C3)s1,13.9%,-9.2%,11.3%[57.1 µM],-3.4%,19.4%
CNC(=O)C1C(=S)NC(N)=C(C#N)C1c1ccccc1 (stereo unspecified),-26.1%,12.6µM*,-10.6%,25.1µM*,-19.2%
CCOc1ccc(C2=NC(c3ccc(OC)cc3)=Nc3ccc(Cl)cc3N2)cc1,3.2%,-7.8%[59 µM],-11.7%,-30.8%,4.8%
Cc1ccc(C(=O)Nc2nnc(S(=O)(=O)N3CCCCCC3)s2)cc1,5.2%,7.94µM*,10µM*!,25.1µM*!,?
CCOC(=O)c1nnsc1NC(=O)Nc1ccc(OC)cc1,2.7%,39.8µM*,?,-17.4%,22.5%
CCSc1nnc(NC(=O)c2cnccn2)s1,-7.8%,9.3%[59 µM],21.7%,79.4µM*,34.8%
COC(=O)c1ccc(CNC(=O)COC(=O)c2cc(Cl)nc(Cl)c2)cc1,1.1%,50.1µM*,-4.0%,-7.7%,23.8%
CCOc1cc(/C=C2/C(=O)NN(c3cccc(Cl)c3)C2=O)ccc1O,-4.0%,31.6µM*,35.5µM*,?,-18.0%
COCc1cc(=O)n2c(-c3ccccc3OC)n[nH]c2n1,-0.1%,3.16µM*,-28.1%,-18.2%,10.7%
Oc1ccc(Cc2ccccc2)c2cccnc12,?,·,·,79.4µM*,34.1%
O=c1oc(-c2cccc(S(=O)(=O)N3CCOCC3)c2)nc2ccccc12,-5.1%,10µM*,39.5%,-6.9%,40.9%
CCOc1ccc(/C=C2/SC(=S)N(CCC(=O)Nc3ccc(C(=O)O)cc3)C2=O)cc1,?,15.8µM*,31.6µM*,10µM*,35.5µM*
O=C(CNS(=O)(=O)c1ccccc1)N/N=C/c1ccncc1,1.8%,19.8%[12.7 µM],-5.9%,-18.1%,35.3%
COc1ccc(CNC(=O)COC(=O)c2ccc(Br)c(S(=O)(=O)N3CCOCC3)c2)cc1,1.3%,·,·,-8.1%,43.6%
